Compound activity (PubChem BioAssay)
ALDH1A1 inh = qHTS Assay for Inhibitors of Aldehyde Dehydrogenase 1 (ALDH1A1); actives 7.3% (n = 220,000); AID 1030, 2008; Potency, µM (titrated, usually from 75.3 µM), for the others: at the highest dose activity, negative = inhibition, most hits filed as inhibitors; Purified ALDH1A1, NADH fluorescence, propionaldehyde substrate;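 further: potency means the concentration at half of the fitted maximal effect; plate controls were no enzyme wells and a reference inhibitor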
12-hLO inh = qHTS Assay for Inhibitors of 12-hLO (12-human lipoxygenase); Potency, µM (top dose mostly 57.1 µM), for the others: at the top dose activity change, negative = inhibition, actives largely listed as inhibitors; actives 0.12% (n = 150,000); Polyunsaturated fatty acid lipoxygenase ALOX12 (Homo sapiens), P18054; purified 12-hLO, xylenol orange hydroperoxide absorbance; active means well fitted inhibition curve with a large enough effect; inconclusive means small, poorly fitted or top-dose-only effect; further: potency means the concentration at half of the fitted maximal effect; nearly all actives have a fitted effect of over 55% in size
Target sequence (P18054 whole entry, looked up): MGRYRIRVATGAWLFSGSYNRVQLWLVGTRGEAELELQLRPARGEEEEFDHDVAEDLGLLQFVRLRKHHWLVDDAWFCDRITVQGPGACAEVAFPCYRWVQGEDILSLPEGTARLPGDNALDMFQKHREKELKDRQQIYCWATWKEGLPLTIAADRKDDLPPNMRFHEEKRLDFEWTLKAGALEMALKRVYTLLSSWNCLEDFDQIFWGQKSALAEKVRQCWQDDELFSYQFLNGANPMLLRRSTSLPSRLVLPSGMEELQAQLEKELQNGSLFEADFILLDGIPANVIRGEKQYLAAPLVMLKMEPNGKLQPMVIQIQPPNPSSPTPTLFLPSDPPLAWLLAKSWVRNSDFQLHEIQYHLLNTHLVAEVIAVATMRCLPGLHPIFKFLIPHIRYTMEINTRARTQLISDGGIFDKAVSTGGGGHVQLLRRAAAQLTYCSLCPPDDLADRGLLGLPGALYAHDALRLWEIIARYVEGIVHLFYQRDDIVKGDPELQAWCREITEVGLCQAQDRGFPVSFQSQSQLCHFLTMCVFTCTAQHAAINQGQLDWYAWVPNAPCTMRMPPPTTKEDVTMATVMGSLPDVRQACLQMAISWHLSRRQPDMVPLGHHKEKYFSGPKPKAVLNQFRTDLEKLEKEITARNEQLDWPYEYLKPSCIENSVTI
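Hydroperoxide output read as Fe(III)-xylenol orange absorbance, 573-to-405 nm ratio, after 30 min reaction with 40 uM arachidonic acid. Enzyme: 150 nM purified human 12hLO, 15 min compound preincubation; 25 mM Hepes pH 7.0, room temperature.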
HPGD block = qHTS Assay for Inhibitors of HPGD (15-Hydroxyprostaglandin Dehydrogenase). 15-hydroxyprostaglandin dehydrogenase [NAD(+)] (Homo sapiens), P15428. purified HPGD, NADH fluorescence kinetic, PGE2 substrate. actives 4.3% (n = 150,000). Potency, µM, for inactives: top-dose activity change, negative = inhibition, most hits filed as inhibitors; further: potency means the concentration at half of the fitted maximal effect
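20 nM HPGD preincubated 15 min at room temperature with compound in 50 mM Tris-HCl pH 8, 0.01% Tween 20. Started with 1 mM NAD+ and 30 uM prostaglandin E2; NADH fluorescence (360/450 nm) read 5 times over 30-s intervals, last minus first.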
Lamin A splicing = qHTS Assay for Modulators of Lamin A Splicing; actives 0.01% (n = 200,000); Potency, µM (titrated, usually from 46.1 µM), inactives show at the top dose ratio change, negative = inhibition, actives largely listed as inhibitors; AID 1487, 2009; HeLa LMNA splicing GFP/RFP minigene ratio, 48 h; active means well fitted inhibition curve with a large enough effect in the signal ratio, with a control signal flat, not every such curve was filed as active; inconclusive means small, poorly fitted or top-dose-only effect, or effect the other way, or a change in a side signal; the % refers to the signal ratio; further: potency means the concentration at half of the fitted maximal effect
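S3 HeLa cells stably expressing lamin A-EGFP splicing minigene plus DsRed2, 600 cells/well, 48 h compound exposure at 37C. Laser-scanning cytometry; analysed as GFP (500-530 nm)/RFP (575-640 nm) total intensity ratio; 0.5% DMSO vehicle.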
PNC assembly inh = High Content Assay for Compounds that inhibit the Assembly of the Perinucleolar Compartment | PC3M PTB-GFP, PNC prevalence imaging, 16 h; hits give low values | actives 3.1% (n = 140,000) | activity change (PNC), negative = inhibition, % at 10 µM;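 active means readout at or below -70, meaning at least 70% loss of cells showing the perinucleolar compartment, a nuclear body marking cancer cells; inconclusive means readout between -30 and a set limit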;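 further: plate controls were DMSO wells for no effect and camptothecin positive control wells for full effect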
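Compounds are pinned in duplicate onto adhered PC3M cells stably expressing GFP-tagged PTB and incubated 16 h at 37 C. Cells are then fixed, nuclei stained with Hoechst, and PNC-positive cells counted.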
* = called active by the depositor; ? = inconclusive; nt = no result given; [ ] = remark or other dose. Most compounds without a hit are left out; they make up all but 10% or so of the library. Unless noted, the call rests on the fitted dose curve; in most records, active means well fitted inhibition curve with a large enough effect (not every such curve was filed as active); inconclusive means small, poorly fitted or top-dose-only effect, or another doubt; inactive means no such curve, though single readings can be large or run the other way. Unless noted, on the % scale 0 is the no-effect control and ±100 the full control effect.

SMILES | ALDH1A1 inh | 12-hLO inh | HPGD block | Lamin A splicing | PNC assembly inh
COc1cccc(/C(O)=C2/C(=O)C(=O)N(CCN3CCOCC3)C2c2cccnc2)c1 (configuration not stated) | 3.5µM* | -9% | -26% | -1% | -18
COc1ccc(C(=O)OCC(=O)NCc2ccc3c(c2)OCO3)cc1[N+](=O)[O-] | 5µM* | -1% | -2% | -4% | -107*
Cc1nc(=S)c2ccccc2[nH]1 | 7.1µM* | 5% | -15% | -1% | -29
Cn1cnnc1SC1CCCCC1NS(=O)(=O)c1ccccc1 (configuration not stated) | 7.9µM* | -5% | -3% | -6% | ?
CC(C)CO/N=C1/C[C@@H](O)[C@@H](O)[C@@H]2[C@@H]3C(=O)N(c4cccc(Oc5ccccc5)c4)C(=O)[C@H]3CC[C@H]12 | -5%[13.5 µM] | nt | nt | nt | nt
CN1CCN(c2ncc3nc(-c4ccccc4)c(=O)n(C4CC4)c3n2)CC1 | ? | nt | nt | 5% | nt
COc1cc2c(cc1NC(=O)C(C)OC(=O)C1CC(=O)N(Cc3ccco3)C1)oc1ccccc12 (configuration not stated) | -10% | 5% | 28µM* | 6% | 38
O=C(CSc1nccn1-c1cccc(Cl)c1)Nc1cccc(C(F)(F)F)c1 | nt | nt | nt | -8%[46 µM] | nt
CC(C)NC(=S)N/N=C/c1ccc(N2CCOCC2)cc1 | ? | -5% | ? | -17% | -12
O=[N+]([O-])c1ccccc1-c1ccc(C(=S)N2CCCCC2)o1 | 22µM* | nt | nt | nt | nt
Cc1cccc(C)c1OCC(=O)NCC1(N(C)C)CCCCC1 | nt | nt | nt | 1%[46 µM] | nt
COc1ccc2c(CNCCc3ccccc3)c(C(=O)O)n(Cc3cccc(F)c3)c2c1 | nt | nt | nt | -15%[46 µM] | nt
COc1cc(S(=O)(=O)NCc2ccccn2)c(OC)cc1Cl | -2% | -6% | -15% | -6% | 180
Brc1ccc(/C=N/Nc2ncnc3c2cnn3Cc2ccccc2)cc1 | 2% | 10% | ? | 16% | -15
c1ccc2sc(Sc3ncnc4sccc34)nc2c1 | -5% | 1% | ? | -16% | ?
COc1ccc(C(=O)CNc2ccccc2CO)cc1 | 14µM* | nt | nt | 5%[46 µM] | nt
COc1ccc(/C=C/C(=O)c2c(O)cc(C)oc2=O)c(OC)c1 | -4% | -18% | -5% | 8% | -12
O=S(=O)(NC1CCCC1)c1ccc(Br)s1 | 5% | -4% | 25µM* | 2% | 24
O=C(NCCCn1ccnc1)c1ccc(N2CCCCC2)c([N+](=O)[O-])c1 | 7.9µM* | nt | nt | ? | nt
COc1ccnc(N2CCN(c3ccc(Cl)cc3)CC2)c1C#N | 13µM* | -5% | ? | ? | ?
Cc1ccc(Cl)cc1N1CCN(C(=O)c2cc(S(=O)(=O)N3CCCCC3)cn2C)CC1 | nt | nt | nt | -15%[46 µM] | nt
COc1cc(OC)c2c(c1)OC1Cc3cc(OC)c(OC)cc3C2O1 (configuration not stated) | 2%[13.5 µM] | -1%[11.4 µM] | -7% | 12%[9.22 µM] | nt
Cc1ccc(S(=O)(=O)/C(C#N)=C/c2c(N3CC(C)OC(C)C3)nc3ccccn3c2=O)cc1 (configuration not stated) | -13% | -11% | 14µM* | 2% | 29
COc1ccc(NCc2cccn2-c2nnc(N3CCCCC3)s2)cc1OC | nt | nt | nt | -3%[46 µM] | nt
CC1CCC(C(C)C)C(OC(=O)CSc2nc(N)cc(=O)[nH]2)C1 (configuration not stated) | 4.5µM* | 3% | -10% | 9% | 60
N#Cc1c(-c2ccco2)nc(SCc2ccc(F)cc2)[nH]c1=O | 0% | 2% | 10µM* | 5% | -13
O=C(O)CSCCc1ccccc1 | 12%[13.5 µM] | -2%[11.4 µM] | 2% | nt | nt
